Results published in PubChem BioAssay (NCI).
The panel holds about 79,000 compounds, 15% with a hit somewhere; the sample as a whole holds those more often. A number with no mark means an inactive call. Active and inactive are the calls of the source. Rule as the data show it: active = growth inhibition above about 70%; inactive = the rest.

Experiments:
[1] = NCI Yeast Anticancer Drug Screen. Data for the rad50 strain (AID 155);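 also: 0% = growth of vehicle-only cultures of the same strain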; details: S. cerevisiae rad50 strain growth inhibition, hits give high values
How it was run: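 Cells are treated with compound, grown, and their growth is then scored against vehicle-only cultures of the same repair-deficient yeast strain.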

[2] = NCI Yeast Anticancer Drug Screen. Data for the mec2-1 strain (AID 157); details: S. cerevisiae mec2-1 strain, hits give high values
How it was run: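 mec2-1 yeast strain, carrying an alteration in DNA damage repair or cell cycle control, was exposed to compounds; growth inhibition was measured relative to vehicle-treated controls.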

[3] = NCI Yeast Anticancer Drug Screen. Data for the sgs1 mgt1 strain (AID 161);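 also: 0% = growth of cultures given vehicle only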; details: S. cerevisiae sgs1 mgt1 strain, hits give high values
How it was run: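 Yeast cells carrying a defined DNA-repair defect were exposed to test compounds. Growth inhibition was measured relative to vehicle-treated controls.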

[4] = NCI Yeast Anticancer Drug Screen. Data for the cln2 rad14 strain (AID 165);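 also: 0% = growth equal to vehicle treated cultures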; details: S. cerevisiae cln2 rad14 strain, hits give high values
How it was run: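 Yeast carrying cln2 and rad14 alterations (cell cycle control and DNA damage repair) were exposed to compounds. Growth inhibition was measured against vehicle-treated controls.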

[5] = NCI Yeast Anticancer Drug Screen. Data for the bub3 strain (AID 167); details: S. cerevisiae bub3 mutant strain, hits give high values
How it was run: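 Part of a panel of yeast mutants defective in DNA damage repair or cell cycle regulation. Each strain is grown with compound, and inhibition is calculated relative to solvent-treated cultures.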

[6] = NCI Yeast Anticancer Drug Screen. Data for the mlh1 rad18 strain (AID 175); details: S. cerevisiae mlh1 rad18 strain growth inhibition, hits give high values
How it was run: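 Growth inhibition of the yeast strain was measured after compound exposure and expressed relative to vehicle-treated controls. The strain carries defined defects in DNA damage repair.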

[7] = at 5.0 µM (retest, dose inferred, filed as 0.5)
[8] = at 50.0 µM (retest, dose inferred, filed as 5.0)

Compound | growth inhibition [1, 7] | growth inhibition [1, 8] | growth inhibition ([1]; at 50.0 µM) | growth inhibition [2, 7] | growth inhibition [2, 8] | growth inhibition ([2]; at 50.0 µM) | growth inhibition [3, 7] | growth inhibition [3, 8] | growth inhibition ([3]; at 50.0 µM) | growth inhibition [4, 7] | growth inhibition [4, 8] | growth inhibition ([4]; at 50.0 µM) | growth inhibition [5, 7] | growth inhibition [5, 8] | growth inhibition ([5]; at 50.0 µM) | growth inhibition [6, 7] | growth inhibition [6, 8] | growth inhibition ([6]; at 50.0 µM)
CC(=O)OC(C)(C)N=Nc1ccc(Br)cc1 | 86% (active) | 99% (active) | 97.9% (active) | 31% | 99% (active) | 98.1% (active) | 60% | 97% (active) | 98.2% (active) | 51% | 94% (active) | 97.3% (active) | 78% (active) | 99% (active) | 97.2% (active) | 63% | 99% (active) | 98.2% (active)
Cc1cccc(CC(C)(C)C)c1NC(=O)C(=O)C(C(=O)c1ccc2ccccc2c1)C1OC(=O)c2ccccc21 (stereo not given) | 6% | 78% (active) | 52.8% | -1% | 92% (active) | 23.6% | 9% | 92% (active) | 36.3% | -1% | 76% (active) | 12.8% | 2% | 93% (active) | 52.1% | -1% | 86% (active) | 68.2%
COC1=CC(=O)c2ncccc2C1=O | 13% | 92% (active) | 91.8% (active) | 6% | 83% (active) | 78.5% (active) | 8% | 81% (active) | 84.8% (active) | -3% | 93% (active) | 89.2% (active) | 2% | 81% (active) | 46.6% | 9% | 93% (active) | 95.1% (active)
CC(NC(=O)OC(C)(C)C)C(=O)NC(Cc1ccccc1)C(=O)NCC(=O)Oc1c(Cl)c(Cl)c(Cl)c(Cl)c1Cl (stereo not given) | 30% | 66% | 65.4% | 27% | 45% | 71.5% (active) | 41% | 72% (active) | 77% (active) | 27% | 55% | 46.5% | 35% | 61% | 56.5% | 68% | 79% (active) | 73.4% (active)
c1ccc(CN(CCCOc2ccccc2)Cc2ccccc2)cc1 | 2% | 25% | 56.4% | -4% | 53% | 29.9% | 5% | 85% (active) | 76.5% (active) | 3% | 15% | 72.3% (active) | 15% | 71% (active) | 79.8% (active) | 25% | 77% (active) | 80.5% (active)
Clc1cc[c]([Sn]([Cl])([O][Sn]([Cl])([c]2ccc(Cl)cc2)[c]2ccc(Cl)cc2)[c]2ccc(Cl)cc2)cc1 | 89% (active) | 97% (active) | 86.5% (active) | 95% (active) | 98% (active) | 88.5% (active) | 96% (active) | 97% (active) | 87.6% (active) | 42% | 98% (active) | 81.5% (active) | 97% (active) | 98% (active) | 87% (active) | 90% (active) | 95% (active) | 92.7% (active)
CCC(N)C(O)C(C)C (stereo not given) | -1% | 10% | 71.7% (active) | -1% | 1% | 2.6% | -3% | 2% | 14.3% | -2% | -2% | -10.6% | 3% | 17% | 13.2% | -1% | 3% | 10.6%
CC(C)N=Cc1cc(Br)cc(Br)c1O.CC(C)N=Cc1cc(Br)cc(Br)c1O.[Co] | 93% (active) | 99% (active) | 92% (active) | 54% | 99% (active) | 90.6% (active) | 87% (active) | 99% (active) | 98% (active) | 88% (active) | 99% (active) | 65% | 98% (active) | 99% (active) | 86.3% (active) | 98% (active) | 99% (active) | 88.7% (active)
CCN(CC)C1Oc2cc3c(cc2C(c2ccc(OC)cc2)C1C)OCO3 (stereo not given) | 2% | 96% (active) | 82.3% (active) | -38% | 96% (active) | 77.5% (active) | -48% | 95% (active) | 89.3% (active) | 1% | 95% (active) | 81% (active) | -34% | 98% (active) | 84.5% (active) | -14% | 97% (active) | 85.3% (active)
CCOc1ccc(C(OC)OC)cc1[N+](=O)[O-] | 3% | -7% | -12.1% | -1% | 3% | -6.9% | -11% | -7% | -25.1% | -4% | 0% | 87.5% (active) | 0% | 1% | -0.8% | -1% | -7% | 10%
